Experiment [1] is described as follows: resazurin metabolic signal in HepG2 cells – cell-based, resazurin fluorescence, 24 h, PK04 Diversity Set, profiling panel (AID 1172). The following applies: HepG2 viability, higher = more signal. Background: Resazurin is reduced to fluorescent resorufin, in cell work by metabolically active cells.
Experiment [2] in a line: budding yeast growth changes without added modifier – OD600, strain BY4716, 24 h, basal condition, primary screen (AID 1173). The following applies: S. cerevisiae BY4716 growth, OD600, 24 h; higher = more signal, called active from +8 up or from −8 down.
Experiment [3] can be described thus: viability profiling in MM1S myeloma cells – cell-based, resazurin fluorescence, basal, 24 h, PK04 Diversity Set, profiling panel (AID 1174).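 Also: MM1S multiple myeloma cell line.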 To be noted: higher = more signal, called active from +8 up or from −8 down.
For experiment [4], the target named is Dihydroorotate dehydrogenase (quinone), mitochondrial (Plasmodium falciparum (isolate 3D7)) (UniProt Q08210). The experiment is described as follows: inhibition of P. falciparum DHODH – biochemical, C-terminal His tag, absorbance 600 nm, primary screen (AID 1175).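 Also: recombinant parasite enzyme with a five histidine tag at its C terminus.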 The following applies: PfDHODH enzyme, DCIP absorbance 600 nm; higher = more signal, called active from +8 up or from −8 down.

Experiment [5] can be described thus: inhibition of PAO1 biofilm formation – strain PAO1, LB-PBS medium, absorbance 600 nm, primary screen (AID 1176). The following applies: P. aeruginosa PAO1 growth/biofilm, A600, 12 h; higher = more signal.
Experiment [6] in a line: growth modulation of vineyard yeast isolate – strain RM11-1a, OD600, basal, 24 h, primary screen (AID 1177).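 Also: cultures grown under basal conditions with no added stressor.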 To be noted: S. cerevisiae RM11-1a growth, OD600, 24 h; higher = more signal, called active from +8 up or from −8 down.
Experiment [7] is described as follows: growth of efflux-deficient E. coli DRC39 – strain DRC39, OD650, 24 h, E. coli filamentation inducers, primary screen (AID 1178).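 Also: growth measured as culture turbidity by optical density at 650 nm.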 The following applies: E. coli DRC39 acrAB, higher = more signal, called active from +8 up or from −8 down.
Experiment [8] in a line: growth of efflux-deficient E. coli DRC39 – strain DRC39, OD650, 48 h, E. coli filamentation inducers, primary screen (AID 1179).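 Also: screen aims at cell division blockers that make cells filament.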 To be noted: E. coli DRC39 delta-acrAB growth, higher = more signal, called active from +8 up or from −8 down.
A short description of experiment [9]: viability profiling in RPMI8226 myeloma cells – cell-based, resazurin fluorescence, basal, 24 h, PK04 Diversity Set, profiling panel (AID 1180).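 Also: RPMI8826 multiple myeloma cell line at 5000 cells per well.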 The following applies: higher = more signal.
For experiment [10], the target named is E3 ubiquitin-protein ligase XIAP (Homo sapiens) (UniProt P98170). The experiment can be described thus: small molecules binding XIAP protein – biophysical, small-molecule microarray, fluorescence 635 nm, primary screen (AID 1181).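 Also: score merges 667 nm emission and signal to noise over triplicate slides.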 To be noted: higher = more signal.
Experiment [11] concerns XIP peptide (Xip251-270) binding. The experiment can be described thus: XIP fragment 251-270 binding compounds – biochemical, small-molecule microarray, fluorescence 635/667 nm, 0.1 µg/mL protein, primary screen (AID 1182). To be noted: fluorescent protein binding, 635 nm, higher = more signal, called active from +8 up or from −8 down.
The next experiment relates to XIP peptide (Xip251-270). The experiment is described as follows: compounds binding XIP fragment 251-270 – biochemical, small-molecule microarray, fluorescence 635/667 nm, 0.5 µg/mL protein, primary screen (AID 1183). To be noted: fluorescence 635 nm, higher = more signal.
The nature of experiment [12]: blood-stage malaria parasite viability loss – strain 3D7, DAPI fluorescence, 100 nL, primary screen (AID 1184).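 Also: parasites grown inside human red blood cells in medium with human serum.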 The following applies: P. falciparum 3D7 growth, 3 d, higher = more signal.
Experiment [13] addresses Homeobox protein Hox-A13 (Mus musculus) (UniProt Q62424). The experiment is described as follows: disruptors of Hoxa13 oligonucleotide interaction – biochemical, fluorescence polarization, labeled oligonucleotide, primary screen (AID 1185). The following applies: Hoxa13:DNA binding, 15 min, higher = more signal, called active from +8 up or from −8 down. (Polarisation of emitted light reports the rotation of a fluorescent probe.)

Experiment [14] is described as follows: blockers of DNA damage checkpoint Chk1 activation – imaging, HeLa, hydroxyurea, phospho-Chk1 antibody, percent positive cells, primary screen (AID 1186). To be noted: hydroxyurea-induced phospho-Chk1 immunofluorescence imaging, higher = more signal.
Experiment [15] can be described thus: blockers of DNA damage checkpoint Chk1 activation – imaging, HeLa, hydroxyurea, phospho-Chk1 nuclear intensity, primary screen (AID 1187). To be noted: hydroxyurea-induced phospho-Chk1 immunofluorescence imaging, higher = more signal.

Calls of active or inactive are those of the source. Unless noted, no rule for the calls is given here.

E3 ubiquitin-protein ligase XIAP (Homo sapiens), sequence (P98170 whole entry, looked up, the tested form may be a part): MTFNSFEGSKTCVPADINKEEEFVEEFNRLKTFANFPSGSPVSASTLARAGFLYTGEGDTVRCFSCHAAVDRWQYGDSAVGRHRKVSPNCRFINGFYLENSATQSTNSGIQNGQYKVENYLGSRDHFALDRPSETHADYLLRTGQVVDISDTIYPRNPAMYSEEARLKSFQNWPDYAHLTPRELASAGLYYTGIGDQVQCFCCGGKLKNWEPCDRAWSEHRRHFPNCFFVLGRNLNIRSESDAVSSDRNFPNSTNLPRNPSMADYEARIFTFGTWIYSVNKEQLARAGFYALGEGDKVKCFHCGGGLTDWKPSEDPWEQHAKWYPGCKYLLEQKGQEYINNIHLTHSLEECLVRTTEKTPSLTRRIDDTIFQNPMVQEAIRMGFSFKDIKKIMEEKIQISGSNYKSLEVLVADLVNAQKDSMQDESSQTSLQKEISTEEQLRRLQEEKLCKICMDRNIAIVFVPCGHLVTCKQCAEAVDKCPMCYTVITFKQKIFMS
Dihydroorotate dehydrogenase (quinone), mitochondrial (Plasmodium falciparum (isolate 3D7)), sequence (Q08210 whole entry, looked up): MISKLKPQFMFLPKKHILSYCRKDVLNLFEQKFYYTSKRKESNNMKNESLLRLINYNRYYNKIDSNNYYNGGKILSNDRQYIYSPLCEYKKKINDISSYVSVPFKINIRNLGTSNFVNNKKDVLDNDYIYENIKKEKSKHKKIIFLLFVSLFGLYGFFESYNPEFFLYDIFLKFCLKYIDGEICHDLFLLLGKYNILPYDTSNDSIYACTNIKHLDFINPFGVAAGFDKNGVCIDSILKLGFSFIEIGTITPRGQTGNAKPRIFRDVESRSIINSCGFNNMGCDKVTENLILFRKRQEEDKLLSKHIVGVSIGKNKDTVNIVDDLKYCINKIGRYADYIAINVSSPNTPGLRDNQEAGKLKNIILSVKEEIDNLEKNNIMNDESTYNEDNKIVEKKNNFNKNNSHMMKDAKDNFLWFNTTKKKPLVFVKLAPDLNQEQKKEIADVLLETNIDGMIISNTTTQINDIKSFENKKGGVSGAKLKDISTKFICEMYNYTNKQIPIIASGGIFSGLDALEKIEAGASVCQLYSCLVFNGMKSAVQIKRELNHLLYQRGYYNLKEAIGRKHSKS
Homeobox protein Hox-A13 (Mus musculus), sequence (Q62424 whole entry, looked up): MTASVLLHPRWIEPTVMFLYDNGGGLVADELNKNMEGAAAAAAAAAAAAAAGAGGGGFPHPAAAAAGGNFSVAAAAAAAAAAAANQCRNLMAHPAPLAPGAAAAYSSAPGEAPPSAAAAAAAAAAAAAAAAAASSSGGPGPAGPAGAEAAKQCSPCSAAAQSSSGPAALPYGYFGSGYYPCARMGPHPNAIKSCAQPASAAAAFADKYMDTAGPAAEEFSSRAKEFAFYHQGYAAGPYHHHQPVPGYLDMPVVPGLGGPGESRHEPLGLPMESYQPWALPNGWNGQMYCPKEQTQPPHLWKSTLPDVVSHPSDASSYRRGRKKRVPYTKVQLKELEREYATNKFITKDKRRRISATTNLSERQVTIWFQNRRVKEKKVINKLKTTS

As for `CCCN1C(=O)[C@]2(CCC(=O)OC(C)(C)C)N=C(c3ccc(OCCCO)cc3)O[C@@H]2c2ccccc21`, the z-score in [1] is -0.154; in experiment [2] it was -0.836 (inactive); in experiment [3], -2.08 (inactive); in experiment [5], 3.33 (inactive); in experiment [6], 0.654 (inactive); in experiment [7] it was 1.08 (inactive). The z-score was 0.0565 (inactive) in experiment [8]; -2.7 in experiment [9]; -2.33 in [12]; -3.37 (inactive) in [13]; -0.292 (inactive) in experiment [14]; -0.312 (inactive) in experiment [15]. The composite z-score was 0.023 (inactive) in experiment [4], 0.118 in [10], 0.55 (inactive) in experiment [11] and 0.601 with XIP peptide (Xip251-270).

`CCCC#C[Si](O[C@H](CC)c1cn(Cc2ccccc2)nn1)(C(C)C)C(C)C`: the z-score was -0.394 in experiment [1]; -14.2 (active) in experiment [2]; -1.05 (inactive) in experiment [3]; 0.0763 (inactive) in experiment [5]; -0.0787 (inactive) in [6]; -0.393 (inactive) in experiment [7]. In addition, the z-score in experiment [8] was -0.195 (inactive); in [9] it was -0.754; in [12], 0.0331; in experiment [13] it was -0.88 (inactive); in experiment [14] it was -0.074 (inactive); in [15], 0.0744 (inactive). Moreover, the composite z-score in [4] is -0.205 (inactive); in experiment [10], -0.173; in experiment [11] it was -0.249 (inactive); in the experiment on XIP peptide (Xip251-270), 0.598.

Regarding `C=CCC(OC(C)=O)[C@@H]1[C@@H](N(Cc2cccc3ccccc23)C(=O)Cc2ccc(OC)cc2)c2cc(OCCCO)ccc2N1C(=O)Cc1ccc2ccccc2c1` (some centres undefined), the z-score in [1] was 0.687; in experiment [2] it was 0.428 (inactive); in experiment [3] it was 0.504 (inactive); in [5], -0.853 (inactive); in experiment [6], -0.372 (inactive); in [7], 0.685 (inactive). The z-score is 0.248 (inactive) in experiment [8]; 0.4 in experiment [9]; -1.91 in experiment [12]; -2.41 (inactive) in experiment [13]; 0.42 (inactive) in experiment [14]; 0.512 (inactive) in experiment [15]. Further, the composite z-score in experiment [4] was -0.717 (inactive); in [10], 0.141; in experiment [11], -0.559 (inactive); in the experiment with XIP peptide (Xip251-270) it was 0.296.

With `CC(=O)NCCCC[C@@H]1NC(=O)[C@H]2C[C@@H](C(=O)NCCCCCCNC(=O)CS)[C@@H](c3cccc(OCCO)c3)N2C1=O`, the z-score was -0.0625 in experiment [1]; 0.535 (inactive) in [2]; -0.469 (inactive) in experiment [3]; 0.339 (inactive) in [5]; 1.05 (inactive) in [6]; 0.0843 (inactive) in experiment [7]. Moreover, the z-score was -0.264 (inactive) in experiment [8]; -0.737 in experiment [9]; 0.287 in experiment [12]; -4.38 (inactive) in experiment [13]; 0.0478 (inactive) in [14]; 1.23 (inactive) in experiment [15]. The composite z-score in [4] is 0.929 (inactive); in [10], 0.0593; in experiment [11], 2.82 (inactive); with XIP peptide (Xip251-270), 0.349.

For `C[C@@H]1ON(c2ccccc2)[C@H](c2ccccc2)[C@H]1C(=O)O`, the z-score in [1] is 0.0656; in [2], 0.0157 (inactive); in experiment [3] it was -0.0211 (inactive); in experiment [5], 0.188 (inactive); in [6], 0.058 (inactive); in experiment [7] it was -0.636 (inactive). Also, the z-score in [8] was -1.02 (inactive); in [9], 0.481; in experiment [12] it was -0.413; in experiment [13] it was -0.711 (inactive); in [14], 0.0099 (inactive); in [15], 0.203 (inactive). For the same molecule, the composite z-score in experiment [4] is 0.341 (inactive); in experiment [10], -0.0343; in experiment [11] it was -0.117 (inactive); with XIP peptide (Xip251-270), 0.0627.

Take `[N-]=[N+]=Nc1ccccc1C[C@]1(C(=O)N2CCOCC2)N=C(c2ccc(OCCCO)cc2)O[C@H]1c1ccccc1N=[N+]=[N-]`: the z-score is -1.37 in experiment [1]; -2.51 (inactive) in experiment [2]; -3.41 (inactive) in experiment [3]; -0.444 (inactive) in experiment [5]; 0.275 (inactive) in experiment [6]; 1.16 (inactive) in experiment [7]. Also, the z-score is 2.48 (inactive) in experiment [8]; -2.65 in experiment [9]; -2.32 in experiment [12]; -3.58 (inactive) in [13]; -1.46 (inactive) in experiment [14]; -2.06 (inactive) in experiment [15]. Moreover, the composite z-score in [4] is -0.481 (inactive); in experiment [10], 0.446; in experiment [11] it was 0.986 (inactive); with XIP peptide (Xip251-270), 0.721.

Consider `CC(C)=CCCC(C)=CC(O)C1C=CC2C(=O)NC(=O)C2N1Nc1ccc(Cl)cc1Cl` (centres undefined), for which the z-score in [1] is -1.66; in experiment [2], -4.77 (inactive); in [3], -1.56 (inactive); in [5] it was 1.01 (inactive); in [6], 0.432 (inactive); in experiment [7], -0.0552 (inactive). The z-score in experiment [8] was -0.797 (inactive); in experiment [9], -1.73; in experiment [12] it was 0.812; in experiment [13] it was -3.59 (inactive); in [14] it was 1.39 (inactive); in experiment [15], 0.848 (inactive). Further, the composite z-score was 0.112 (inactive) in experiment [4], -0.0326 in [10], 0.323 (inactive) in experiment [11] and 0.171 in the experiment with XIP peptide (Xip251-270).

Consider `CC[C@@H]1C=C(C(=O)O)[C@H](c2ccc(OC)cc2)N1S(=O)(=O)c1ccc(C)cc1`, for which the z-score is -0.896 in experiment [1]; 0.77 (inactive) in [2]; -0.675 (inactive) in experiment [3]; -0.281 (inactive) in experiment [5]; -0.391 (inactive) in experiment [6]; -0.826 (inactive) in experiment [7]. Besides, the z-score in experiment [8] was -0.521 (inactive); in [9] it was -1.16; in [12] it was 2.03; in experiment [13], -2.62 (inactive); in experiment [14], -0.745 (inactive); in [15], -1.26 (inactive). Besides, the composite z-score in experiment [4] was -1.09 (inactive); in experiment [10] it was -0.0286; in experiment [11] it was 1.98 (inactive); in the experiment with XIP peptide (Xip251-270) it was 0.129.

In the case of `NC(=O)N1C(=O)C2C(C1=O)C1C=C(CCCO)C2C(c2ccc(CN3CCCC3)cc2)N1Cc1cc2c(cc1Br)OCO2` (centres undefined), the z-score in [1] is -0.766; in experiment [2], -0.222 (inactive); in experiment [3], -1.29 (inactive); in experiment [5], 0.792 (inactive); in experiment [6] it was -0.572 (inactive); in experiment [7] it was -0.672 (inactive). The z-score in experiment [8] was -0.299 (inactive); in experiment [9] it was -1.5; in experiment [12], -0.459; in experiment [13], -4.36 (inactive); in [14] it was 0.504 (inactive); in [15] it was 0.519 (inactive). Further, the composite z-score was 0.0032 (inactive) in experiment [4], 0.0251 in experiment [10], 0.224 (inactive) in experiment [11] and -0.0073 in the experiment on XIP peptide (Xip251-270).

The values are drawn from PubChem BioAssay.
